Measurements reported in PubChem BioAssay.

Test: inhibitors of PAF-induced NFkB signaling in CF airway cells, dose response, cell-based, uHTS hits, panel, cytotoxicity readout (AID 624344)
Conditions: CF bronchial epithelial cells, PAF-induced NFkB reporter inhibition, with PAF, run 2; at 79 µM (top of the series) unless noted
`CC1CCCCN1c1ncnc(N)c1[N+](=O)[O-]` (stereo not given) gave an inhibition of 103%.
`NC(c1csc(NC(=O)Nc2cccc(Cl)c2)n1)c1ccccc1Cl` (stereo not given) showed an inhibition of 101%.
`CC1(C)CC(=O)C=C(NC2=CC3OC(c4ccccc4)OCC3OC2=O)C1` (stereo not given) gave an inhibition of 114%.
`CC(C)OC(=O)c1cccc(C(=O)Nc2cccc(NC(=O)c3cccc(C(=O)OC(C)C)n3)n2)n1` showed an inhibition of 109% [at 19.8 µM].
`O=C(NCc1cccnc1)/C(=C\c1ccc(-c2cccc(Cl)c2)o1)S(=O)(=O)c1ccccc1` showed an inhibition of 99.2%.
Work on `CC(=O)OCCCNc1cc(Sc2ccc(Cl)cc2)c2nonc2c1[N+](=O)[O-]` yielded an inhibition of 113%.
For `CCOC(=O)Nc1nc(-c2ccccc2)c(C(=O)c2ccccc2)s1`, the inhibition was 78.8%.
Work on `CC1=C(C(=O)OCc2ccc3c(c2)OCO3)C(c2cccc([N+](=O)[O-])c2)NC(=O)N1` (stereo not given) yielded an inhibition of 92.2% [at 19.8 µM].
In the case of `Cc1nc([N+](=O)[O-])c(Sc2nc3ccccc3n2C)n1Cc1ccccc1`, the inhibition is reported as 115%.
In the case of `Cc1ccc(NC(=O)c2nc[nH]c2C(=O)NCCCNC(=O)c2[nH]cnc2C(=O)Nc2ccc(C)cc2)cc1`, the inhibition is reported as 95.2%.
In the case of `Cc1nc([N+](=O)[O-])c(Sc2nc3ccc([N+](=O)[O-])cc3[nH]2)n1Cc1ccccc1`, the inhibition is reported as 112%.
For `Cc1ccc(NC(=O)c2cc(C(=O)c3cc(Cl)ccc3O)cn(-c3ccc(C)cc3)c2=O)cc1`, the inhibition was 96.9%.
Molecule `COc1ccc(-c2cc(=O)oc3cc(O)ccc23)cc1` has an inhibition of 103%.
In the case of `COC(=O)c1ccc(-c2ccc(OC)c([C@H]3[C@H]4C=CC[C@@H](C)[C@@H]4C(=O)N3Cc3ccccc3)c2)cc1`, the inhibition is reported as 80%.
With `CC1C(=O)N(Cc2cn(Cc3ccco3)nn2)CCS(=O)(=O)N1Cc1ccc(-c2ccccc2C(F)(F)F)cc1` (stereo not given) the inhibition was 114%.
Molecule `Cc1c([N+](=O)[O-])c2ccc(O)cc2n1-c1ccccc1` has an inhibition of 94.8%.
Molecule `CC(C)(C)c1nc(NC(=O)Nc2ccccc2)sc1Br` has an inhibition of 103%.
`COc1ccc(NC(=O)Cn2ncn3nc(-c4ccc(OC)cc4)cc3c2=O)cc1` showed an inhibition of 107%.
`CN(C)CCCN(C(=O)CCSc1ccccc1)c1nc2cc3c(cc2s1)OCO3` gave an inhibition of 116%.
With `C=CCSc1nc2ccccc2n1C(=O)/C=C/c1ccc(OC)c(OC)c1` the inhibition was 102%.
Work on `Cc1ccc(CNc2ncnc3ccc(-c4ccoc4C)cc23)o1` yielded an inhibition of 89.6%.
Work on `CCOCC(=O)NC1CCc2cc(OC(=O)COCC)c(OC)c(OC)c2-c2ccc(SC)c(=O)cc21` (stereo not given) yielded an inhibition of 85.3%.
For `O=C(CN1C(=O)CCC1=O)Nc1nc(-c2nc3ccccc3s2)cs1`, the inhibition was 85.9%.
Work on `COc1ccc2[nH]c(=O)c3c(c2c1)OC(C)(C)C=C3` yielded an inhibition of 117%.
For `CCOC(=O)COc1ccc2ccccc2c1/C=C/[N+](=O)[O-]`, the inhibition was 97.5%.
`CCOC(=O)C1(C(=O)OCC)COC(=O)C1CN1Cc2cc3ccccc3nc2C1` (stereo not given) showed an inhibition of 65.6%.
In the case of `C=C(C)[C@@H]1CC[C@]2(C(=O)O)CC[C@]3(C)[C@H](CC[C@@H]4[C@@]5(C)CC[C@H](O)C(C)(C)[C@@H]5CC[C@]43C)[C@@H]12`, the inhibition is reported as 57.6% [at 19.8 µM].
With `COc1ccc(-c2cnc(N)nc2-c2ccc(OC)cc2O)cc1` the inhibition was 102%.
`COc1ccccc1NS(=O)(=O)c1ccc(-c2cnc(C3CC3)o2)cc1` gave an inhibition of 97.8%.
With `COc1cccc(-c2cnc3c(NC=O)cc(-c4ccc(OC)cc4OC)cn23)c1` the inhibition was 86.1%.
For `Cc1ccc(CNc2ncnc(N)c2[N+](=O)[O-])cc1`, the inhibition was 80.8%.
With `COc1cc(-c2cnc3c(NC=O)cc(-c4ccc(C)cc4)cn23)cc(OC)c1OC` the inhibition was 70.5%.
For `C[C@@H](NC(=O)c1coc(=O)c(Br)c1)c1ccccc1`, the inhibition was 99.8% [at 19.8 µM].
With `c1cnc2ccc(-n3ccnc3)cc2c1` the inhibition was 102%.
For `COc1ccc(-n2nnnc2S(=O)(=O)Cc2ccc(C(=O)O)cc2)cc1`, the inhibition was 102%.
`CC(=O)c1c(O)cc2c3c1OC(C)(C)C1CCC(C)(CC31)O2` (stereo not given) gave an inhibition of 99%.
`CCn1c2ccccc2c2cc(/C=N/O)ccc21` showed an inhibition of 105%.
With `C=C1C(=O)[C@]23C[C@H]1CC[C@H]2[C@]1(C)[C@@H](O)CC[C@@](C)(C(=O)O)[C@H]1C[C@@H]3O` the inhibition was 103%.
`Cc1ccccc1S(=O)(=O)Cc1ccc(C(=O)N2CCN(c3cccc(C)c3C)CC2)o1` showed an inhibition of 114%.
With `CCOC(=O)c1[nH]c(C)c(C(=O)N2CCc3ccccc32)c1C` the inhibition was 43.6%.
